In test [1] the target is DNA repair nuclease/redox regulator APEX1 (Homo sapiens) (UniProt P27695). The test is described as follows: qHTS Validation Assay for Inhibitors of the Human Apurinic/apyrimidinic Endonuclease 1 (APE1) (AID 1705;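 also: TAMRA fluorescence gain over two minutes as APE1 cuts a quenched THF abasic duplex; series mostly up to about 57 µM; % is scaled to controls: 0 for no effect and ±100 for the full control effect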). In a few lines:
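Endonuclease activity of human APE1 is followed as dequenching when the enzyme incises a tetrahydrofuran abasic site in a short duplex labelled 5'-TAMRA/3'-BHQ-2 (50 nM final), after 15 min enzyme–compound preincubation at room temperature.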
A general note: Quantitative high-throughput screening tests each substance at several concentrations.

Test [2] in a line: Counterscreen for APE1 Inhibitors: Fluorescent Dye Displacement Validation Assay (AID 1707).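 Also: plate controls were ThO with dsDNA and no compound for no effect and ThO without dsDNA for full effect.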 In a few lines:
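Thiazole Orange displacement from dsDNA: 250 nM ThO with 50 nM TAMRA-labelled abasic-site (tetrahydrofuran) duplex in 50 mM Tris-HCl pH7.5, 50mM NaCl, 2 mM MgCl2, 0.01% Tween-20. Loss of endpoint fluorescence (ex 480 nm, em 540 nm) flags DNA binders.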
In general terms: Counterscreens check selectivity or assay interference.

Test [3] is described as follows: Validation screen for inhibitors of Lassa infection (AID 463096; calls by dose curve; also: potency is read from the fitted curve at half-maximal effect).
The nature of test [4]: Validation screen for small molecules that induce DNA re-replication in MCF 10A normal breast cells (AID 463097). Also: nearly all actives have a fitted effect of over 60% in size. Also: potency is read from the fitted curve at half-maximal effect. In a few lines:
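DNA re-replication was detected as a rise in nuclei with elevated Hoechst fluorescence after a 48 hr compound exposure of MCF 10A cells at 37 C.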

For test [5], the target named is M-phase phosphoprotein 8 (Homo sapiens) (UniProt Q99549). In words: qHTS Validation Assay for Inhibitors for MPP8 Chromodomain Interactions with Methylated Histone Tails (AID 488949). Also: nearly all actives have a fitted effect of over 55% in size. Also: potency is read from the fitted curve at half-maximal effect. An outline of the steps: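 Disruption of the preformed MPP8–trimethyl-H3K9 peptide complex (both 50 nM, 30 min, RT) is measured after 30 min compound exposure, using AlphaScreen proximity beads; aurintricarboxylic acid titration serves as plate control.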
Chain of M-phase phosphoprotein 8 (Homo sapiens) (Q99549 whole entry, looked up): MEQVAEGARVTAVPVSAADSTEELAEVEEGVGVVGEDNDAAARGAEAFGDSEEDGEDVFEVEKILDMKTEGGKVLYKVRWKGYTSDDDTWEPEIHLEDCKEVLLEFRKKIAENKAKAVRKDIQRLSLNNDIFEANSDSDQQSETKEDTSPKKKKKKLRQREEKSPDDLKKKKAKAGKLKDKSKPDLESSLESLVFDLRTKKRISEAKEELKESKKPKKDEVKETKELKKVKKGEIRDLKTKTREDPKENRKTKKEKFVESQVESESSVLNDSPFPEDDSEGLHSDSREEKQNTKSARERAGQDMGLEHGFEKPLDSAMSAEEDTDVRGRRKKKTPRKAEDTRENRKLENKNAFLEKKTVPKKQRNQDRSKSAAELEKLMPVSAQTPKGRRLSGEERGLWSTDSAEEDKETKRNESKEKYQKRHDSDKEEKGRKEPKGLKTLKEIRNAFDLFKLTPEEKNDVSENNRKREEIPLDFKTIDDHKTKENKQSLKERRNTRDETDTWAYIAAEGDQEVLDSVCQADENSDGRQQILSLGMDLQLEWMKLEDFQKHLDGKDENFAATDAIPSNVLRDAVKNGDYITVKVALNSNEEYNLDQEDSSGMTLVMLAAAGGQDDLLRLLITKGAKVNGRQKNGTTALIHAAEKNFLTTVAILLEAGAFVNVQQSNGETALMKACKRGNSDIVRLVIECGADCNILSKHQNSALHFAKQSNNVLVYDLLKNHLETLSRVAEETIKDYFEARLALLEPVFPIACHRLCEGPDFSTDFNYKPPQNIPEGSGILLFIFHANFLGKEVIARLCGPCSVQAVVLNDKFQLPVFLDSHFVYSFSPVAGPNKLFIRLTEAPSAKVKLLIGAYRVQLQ

Test [6] concerns the target Transient receptor potential cation channel subfamily V member 1 (Homo sapiens) (UniProt Q8NER1). The test is described as follows: HTS Assay for Compounds that Act as Enhancers of the Vanilloid Receptor 1 (AID 488979). Also: 0% is about no effect. In a few lines: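 TRPV1-expressing cells loaded with Fluo-8 calcium dye; compounds added and calcium influx read kinetically for 3 min (agonist phase), then capsaicin at EC20 added and read 2 min more for enhancement. Fluorescence ex 480/em 520 nm.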

Test [7] has as its target Thyrotropin receptor (Homo sapiens) (UniProt P16473). In words: qHTS Assay for Antagonists of the Thyroid Stimulating Hormone Receptor (AID 488980). Also: series mostly up to about 58 µM; 0% is about no effect. In a few lines: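 Cells expressing human TSHR (HEK293) are dispensed in HBSS/HEPES containing 70 uM RO 20-1724, compound is added, then TSH at EC80 (4 nM final). Antibody in lysis buffer follows, 30 minutes at room temperature before HTRF detection.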

Test [8] deals with Thyrotropin-releasing hormone receptor (Homo sapiens) (UniProt P34981). In words: qHTS for Small Molecule Agonists and Allosteric Enhancers of Human TRH Receptor: Validation Screen for Agonists (AID 493127;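 active = calcium activation more than 3 SD above the typical response in the agonist read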;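 also: intracellular calcium rise by fluo-8 fluorescence before TRH EC20 addition; 0% is about no effect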). The settings on record: TRH receptor agonist cell assay; at 2 µM; stronger effect = higher value. In a few lines: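 Cells 2000/well, 10% FCS, 18 h 33.5C/5% CO2 → fluo-8 Ca dye, RT 30 min–1.5 h → FDSS baseline 10 × 1 s → compound added → 230 cycles (1 s/cycle) agonist mode. TRH controls.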
Chain of Thyrotropin-releasing hormone receptor (Homo sapiens) (P34981 whole entry, looked up): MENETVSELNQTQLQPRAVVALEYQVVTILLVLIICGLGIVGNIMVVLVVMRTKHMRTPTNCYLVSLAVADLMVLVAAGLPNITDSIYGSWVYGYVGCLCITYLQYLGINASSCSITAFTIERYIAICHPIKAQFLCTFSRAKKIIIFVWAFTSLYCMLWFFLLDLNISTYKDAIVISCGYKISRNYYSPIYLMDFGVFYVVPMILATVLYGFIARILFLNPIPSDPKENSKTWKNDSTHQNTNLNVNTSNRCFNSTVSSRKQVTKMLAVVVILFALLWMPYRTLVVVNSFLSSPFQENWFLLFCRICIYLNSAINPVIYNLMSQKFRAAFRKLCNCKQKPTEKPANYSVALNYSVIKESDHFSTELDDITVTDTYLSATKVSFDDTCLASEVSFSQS

The nature of test [9]: Validation screen for small molecules that induce DNA re-replication in SW480 colon adenocarcinoma cells (AID 504364). Also: 0% is about no effect. An outline of the steps:
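250 cells/well; compound pinned in; 48 hr, 37 C, 5% CO2; Hoechst added, 40 min; nuclear fluorescence imaged, 405 ex / 500-530 em; re-replication scored as increase in high-intensity nuclei.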

The target of test [10] is Glutathione peroxidase 1 (Homo sapiens) (UniProt P07203). The test is described as follows: Primary qHTS Assay for Inhibitors of Recombinant Selenoprotein Glutathione Peroxidase 1 (GPX1) (AID 1845191). Also: nearly all actives have a fitted effect of over 65% in size. An outline of the steps: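 Recombinant GPX1 (10 nM final) was preincubated with compound for 30 min at room temperature, then reacted with 1 mM GSH, 0.5 mM CHP, 0.5 mM NADPH and 100 nM glutathione reductase; NADPH fluorescence (340/450 nm) was read at 0 and 15 min.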
Chain of Glutathione peroxidase 1 (Homo sapiens) (P07203 whole entry, looked up): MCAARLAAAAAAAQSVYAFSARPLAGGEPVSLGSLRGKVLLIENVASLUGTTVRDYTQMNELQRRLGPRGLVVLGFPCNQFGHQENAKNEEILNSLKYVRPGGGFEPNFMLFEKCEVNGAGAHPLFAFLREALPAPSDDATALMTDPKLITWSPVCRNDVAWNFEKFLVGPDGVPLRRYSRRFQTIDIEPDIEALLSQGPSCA

The target in test [11] is Phospholipid hydroperoxide glutathione peroxidase GPX4 (Homo sapiens) (UniProt P36969). In words: Primary qHTS Assay for Inhibitors of Recombinant Selenoprotein Glutathione Peroxidase 4 (GPX4) (AID 1845192). Also: series mostly up to about 50 µM; % is scaled to controls: 0 for no effect and ±100 for the full control effect; nearly all actives have a fitted effect of over 65% in size. An outline of the steps:
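GR-coupled readout: 100 nM GR, 1 mM GSH, 0.5 mM NADPH; NADPH fluorescence (ex 340/em 450 nm) read at t=0 and after 15 min RT. GPX4 200 nM, preincubated 30 min with compound; substrate 0.5 mM CHP.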

Structures are written as SMILES. Values without a mark were called inactive. Inconclusive results are not listed. Active and inactive are the calls of the source. Unless noted, calls follow the shape of the dose curve; as a rule, active = well fitted curve in the direction sought with a large enough effect; inconclusive = small, poorly fitted or top-dose-only effect, or another doubt; inactive = no such curve, though single readings can be large; an effect the other way counts as inactive or inconclusive.

Chain of Thyrotropin receptor (Homo sapiens) (P16473 whole entry, looked up): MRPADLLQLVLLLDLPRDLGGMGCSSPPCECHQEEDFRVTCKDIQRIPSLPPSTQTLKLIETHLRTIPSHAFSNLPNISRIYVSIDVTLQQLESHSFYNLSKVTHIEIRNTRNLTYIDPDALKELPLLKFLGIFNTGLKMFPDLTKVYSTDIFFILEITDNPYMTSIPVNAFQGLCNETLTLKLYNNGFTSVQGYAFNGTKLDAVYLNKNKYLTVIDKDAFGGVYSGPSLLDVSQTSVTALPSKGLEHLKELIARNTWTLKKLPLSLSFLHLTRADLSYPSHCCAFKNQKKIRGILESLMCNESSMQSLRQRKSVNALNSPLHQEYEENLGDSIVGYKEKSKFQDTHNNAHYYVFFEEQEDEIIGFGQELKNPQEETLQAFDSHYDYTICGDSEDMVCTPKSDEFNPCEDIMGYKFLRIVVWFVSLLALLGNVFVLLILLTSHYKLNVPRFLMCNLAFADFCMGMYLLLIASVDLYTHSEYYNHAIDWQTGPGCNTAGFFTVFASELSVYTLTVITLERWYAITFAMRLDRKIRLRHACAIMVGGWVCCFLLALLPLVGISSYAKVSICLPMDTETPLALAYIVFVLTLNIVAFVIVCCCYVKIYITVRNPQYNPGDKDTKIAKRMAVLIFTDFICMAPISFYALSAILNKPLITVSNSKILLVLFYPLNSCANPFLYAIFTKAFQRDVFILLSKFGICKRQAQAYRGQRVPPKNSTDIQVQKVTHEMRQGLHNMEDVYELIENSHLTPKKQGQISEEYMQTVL
Chain of Transient receptor potential cation channel subfamily V member 1 (Homo sapiens) (Q8NER1 whole entry, looked up): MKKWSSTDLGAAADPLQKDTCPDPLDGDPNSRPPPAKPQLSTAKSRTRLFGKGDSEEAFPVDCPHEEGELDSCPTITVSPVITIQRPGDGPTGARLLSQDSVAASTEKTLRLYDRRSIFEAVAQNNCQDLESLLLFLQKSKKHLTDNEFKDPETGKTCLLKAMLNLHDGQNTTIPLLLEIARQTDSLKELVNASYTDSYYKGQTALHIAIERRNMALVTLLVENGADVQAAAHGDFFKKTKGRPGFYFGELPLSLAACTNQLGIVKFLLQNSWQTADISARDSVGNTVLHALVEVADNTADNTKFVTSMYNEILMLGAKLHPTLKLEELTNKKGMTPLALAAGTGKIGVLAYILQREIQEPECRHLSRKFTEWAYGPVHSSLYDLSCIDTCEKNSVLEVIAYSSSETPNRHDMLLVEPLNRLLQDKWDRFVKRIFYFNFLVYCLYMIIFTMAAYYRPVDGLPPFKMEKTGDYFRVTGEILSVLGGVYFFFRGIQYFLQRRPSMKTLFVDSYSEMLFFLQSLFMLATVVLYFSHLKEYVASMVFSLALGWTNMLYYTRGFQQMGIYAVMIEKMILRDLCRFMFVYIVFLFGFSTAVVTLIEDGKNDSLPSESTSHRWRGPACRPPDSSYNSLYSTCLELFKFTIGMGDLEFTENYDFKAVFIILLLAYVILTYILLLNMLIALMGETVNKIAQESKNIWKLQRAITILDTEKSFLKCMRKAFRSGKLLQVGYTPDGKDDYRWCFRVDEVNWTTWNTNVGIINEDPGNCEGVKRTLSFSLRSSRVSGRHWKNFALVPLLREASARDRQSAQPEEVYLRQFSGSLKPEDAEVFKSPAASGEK
Chain of DNA repair nuclease/redox regulator APEX1 (Homo sapiens) (P27695 whole entry, looked up): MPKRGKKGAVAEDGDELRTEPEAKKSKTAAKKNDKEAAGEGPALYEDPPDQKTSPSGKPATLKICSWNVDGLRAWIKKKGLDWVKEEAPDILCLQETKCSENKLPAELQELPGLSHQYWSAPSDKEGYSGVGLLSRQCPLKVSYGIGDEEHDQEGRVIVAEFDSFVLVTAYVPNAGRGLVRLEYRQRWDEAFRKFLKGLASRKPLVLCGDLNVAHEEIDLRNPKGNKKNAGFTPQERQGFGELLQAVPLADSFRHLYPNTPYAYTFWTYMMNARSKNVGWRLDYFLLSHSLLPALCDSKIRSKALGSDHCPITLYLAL
Chain of Phospholipid hydroperoxide glutathione peroxidase GPX4 (Homo sapiens) (P36969 whole entry, looked up): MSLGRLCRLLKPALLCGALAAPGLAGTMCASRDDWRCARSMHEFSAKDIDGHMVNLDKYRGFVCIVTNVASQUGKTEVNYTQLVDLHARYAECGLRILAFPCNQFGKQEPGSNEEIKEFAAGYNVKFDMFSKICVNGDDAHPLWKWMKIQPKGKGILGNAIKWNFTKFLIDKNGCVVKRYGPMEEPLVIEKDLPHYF

`COC(=O)C(N)CCCN=C(N)N[N+](=O)[O-]` (stereo unspecified): the Potency result in test [1], in test [3], in [4] and in test [5] was “inactive” each time. Further, the compound was classed as inactive in [2], in [6], in test [7] and in [9]. In [8], the activation was 1.06%.

`C=CCN1CC[C@@]2(C)c3cc(O)ccc3CC1[C@@H]2C`: the Potency entry in test [1], in test [3], in test [4] and in [5] was “inactive” in each case. For the same compound, the call in test [2], in test [6], in test [7] and in test [9] was inactive. Moreover, the activation in [8] was 1.19%.

On to `CCN1C[C@]2(C)CC[C@H](O)[C@@]34[C@@H]5C[C@@H]6[C@@H](OC)C[C@@](O)(C5[C@H]6O)[C@@H](C[C@@H]23)[C@@H]14`, for which the Potency entry in test [1], in [3], in test [4] and in test [5] was “inactive” in each case. In addition, the call in test [2], in test [6], in [7] and in test [9] was inactive. For the same compound, in [8], the activation is 0.875%.

`Nc1ncnc2c1ncn2[C@@H]1O[C@H](COP(=O)(O)CP(=O)(O)OP(=O)(O)O)[C@H](O)[C@H]1O`: the Potency entry in [1], in test [4] and in test [5] was “inactive” each time. Moreover, the outcome in [2], in test [6], in test [7] and in [9] was inactive. Moreover, the activation in [8] was 1.25%.

`C[N+]1(C)C2CC(OC(=O)C(CO)c3ccccc3)CC1C1OC12` (stereo unspecified): the Potency entry in test [1], in test [3], in test [4] and in [5] was “inactive” in each case. In addition, the compound was classed as inactive in test [2], in test [6], in test [7] and in test [9].

With `CCCN1CCC[C@@H](c2cccc(C#N)c2)C1`, the Potency entry in [1], in test [3], in [4] and in test [5] was “inactive” in each case. For the same compound, the call in test [2], in test [6], in test [7] and in test [9] was inactive. The activation in test [8] was 1.31%.

In the case of `CC12CCC3C(CCC4=C(O)C(=O)CCC43C)C1CCC2=O` (stereo unspecified), the Potency result in test [1], in test [3], in [4] and in test [5] was “inactive” each time. In addition, the compound was called inactive in test [2], in test [6] and in test [9].

`CN1C[C@@H](CS(=O)(=O)N(C)C)C[C@@H]2c3cccc4c3c(cn4C)C[C@H]21`: the Potency result in test [1], in test [3] and in test [4] was “inactive” in each case. In addition, the result in test [2], in test [6], in [7] and in test [9] was inactive. Also, the activation in [8] is 1.44%.

`CCCN1CCCC(c2cccc(O)c2)C1` (stereo unspecified): the Potency result in [1], in test [3], in test [4] and in test [5] was “inactive” throughout. Further, the call in [2], in test [6], in test [7] and in [9] was inactive. The activation in test [8] was -4.62%.

With `NCC#Cc1ccccc1`, the Potency result in [1], in [3], in [4] and in test [5] was “inactive” each time. Besides, the outcome in test [2], in test [6] and in test [7] was inactive. Besides, in test [8], the activation was 1.69%.

`CCCCN1C2CCC1CC(OC(c1ccc(F)cc1)c1ccc(F)cc1)C2` (stereo unspecified): the Potency result in [1] and in test [5] was “inactive” in each case. In addition, the call in [2], in test [7] and in test [9] was inactive. For the same compound, the Potency in [3] was 10 µM (active); in test [4] it was 20 µM (active). Also, the activation in test [8] is 8.5%.

For the compound `CCCN(CCC)[C@@H]1CCc2c(F)ccc(O)c2C1`, the Potency entry in test [1], in test [3] and in [4] was “inactive” in each case. The call in test [2], in test [6], in [7] and in test [9] was inactive. Moreover, in test [8], the activation was -2.75%.

For the compound `CC1Cc2cc3c(cc2C(c2ccc(N)cc2)=NN1)OCO3` (stereo unspecified), the Potency result in test [1], in [3] and in test [4] was “inactive” throughout. For the same compound, the compound was classed as inactive in [2], in test [6], in test [7] and in test [9]. In addition, the Potency in [5] is 56.2 µM (active). For the same compound, the activation in [8] was 0.188%.

As to `CCOC(=O)C=C(C)C=CC[C@@H](C)CCCC(C)C`, the Potency entry in test [10] and in [11] was “inactive” throughout.
